Assay results as given in PubChem BioAssay (EPA / NIEHS).
Where “and” joins values, the source holds several entries; their conditions need not be identical. Equal entries are not always repeated. Where a structure was tested more than once in an assay, its records may differ in their call. Calls of active or inactive are those of the source. Rule for the calls: active = hit-call score of the fitted dose curve at least 0.9, where 1 is the maximum; inactive = score below 0.9.

Legend:
[1] = read-out: TIMP metallopeptidase inhibitor 2 (TIMP2), TIMP2 (gene 7077); experiment: BSK_KF3CT_TIMP2: BioMAP Diversity Plus: KF3CT Assay for TIMP metallopeptidase inhibitor 2 (TIMP2) Biomarker Activity (AID 2283071); details: primary human keratinocytes with fibroblasts; actives raise or lower the signal
In short: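 Co-culture of human primary keratinocytes and foreskin fibroblasts, measured 24 h after chemical dosing. TIMP-2 quantified by ELISA and fitted in both directions relative to DMSO. Cytotoxicity checked in parallel cultures by SRB total-protein staining.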

[2] = read-out: Transforming growth factor beta 1 (TGFb1), TGFB1 (gene 7040); experiment: BSK_KF3CT_TGFb1: BioMAP Diversity Plus: KF3CT Assay for Transforming growth factor beta 1 (TGFb1) Biomarker Activity (AID 2283072); details: primary human keratinocytes with fibroblasts; actives raise or lower the signal
In short: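 Human keratinocyte/foreskin fibroblast co-culture; TGF-b1 measured by ELISA 24 h after dosing, fitted bidirectionally versus DMSO. Cytotoxicity checked in parallel cultures by total protein (SRB staining, 560 nm).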

[3] = read-out: C-C motif chemokine 2 (Homo sapiens) (UniProt P13500); experiment: BSK_KF3CT_MCP1: BioMAP Diversity Plus: KF3CT Assay for Monocyte Chemoattractant Protein 1 (MCP1/CCL2) Biomarker Activity (AID 2283073); details: primary human keratinocytes with fibroblasts; actives raise or lower the signal
In short: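 Human keratinocyte–foreskin fibroblast co-culture; MCP-1 measured by ELISA 24 h after dosing. Bidirectional fit vs DMSO; cytotoxicity tracked by SRB total protein in parallel cultures.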

[4] = read-out: Matrix Metallopeptidase 9 (MMP9), MMP9 (gene 4318); experiment: BSK_KF3CT_MMP9: BioMAP Diversity Plus: KF3CT Assay for Matrix Metallopeptidase 9 (MMP9) Biomarker Activity (AID 2283074); details: primary human keratinocytes with fibroblasts; actives raise or lower the signal;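 for AC50: MMP9 protein level quantified by ELISA in the co-culture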
In short: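 Human keratinocyte/foreskin fibroblast co-culture; compound added; 24 h; MMP-9 by ELISA; bidirectional fit vs DMSO baseline.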

[5] = read-out: urokinase plasminogen activator (uPA), PLAU (gene 5328); experiment: BSK_KF3CT_uPA: BioMAP Diversity Plus: KF3CT Assay for urokinase plasminogen activator (uPA) Biomarker Activity (AID 2283075); details: primary human keratinocytes with fibroblasts; actives raise or lower the signal
In short: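 ELISA readout of uPA, analyzed for signal gain or loss relative to DMSO, from a human primary keratinocyte–foreskin fibroblast co-culture measured 24 h after chemical treatment.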

[6] = read-out: E-selectin (Homo sapiens) (UniProt P16581); experiment: BSK_LPS_Eselectin: BioMAP Diversity Plus: LPS Assay for Eselectin Biomarker Activity (AID 2283077); details: primary human HUVEC with PBMC; actives raise or lower the signal
In short: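 Human umbilical vein endothelial cells co-cultured with PBMC under LPS stimulation; cell-surface E-selectin measured by ELISA 24 h after dosing. Change in either direction versus DMSO, with SRB total-protein staining in parallel cultures for cytotoxicity.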

[7] = read-out: Interleukin-8 (IL8), CXCL8 (gene 3576); experiment: BSK_LPS_IL8: BioMAP Diversity Plus: LPS Assay for Interleukin-8 (IL8) Biomarker Activity (AID 2283078); details: primary human HUVEC with PBMC; actives raise or lower the signal
In short: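 Human umbilical vein endothelial cells co-cultured with PBMC, LPS-stimulated, exposed to compound for 24 h. IL-8 quantified by ELISA; fitted in both directions against DMSO, with SRB total-protein staining of parallel cultures for cytotoxicity.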

[8] = BSK_LPS_SRB: Viability Assessment in the BioMAP Diversity Plus: LPS Assay (AID 2283079); details: primary human HUVEC with PBMC;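 note: total protein by sulforhodamine B absorbance as a cytotoxicity measure; measured one day after compound addition; fitted in both directions against DMSO so loss or gain of signal counts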
In short: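 Co-culture of human umbilical vein endothelial cells and PBMC, read 24 h after dosing. Total protein by 0.1% SRB staining after 10% TCA fixation, absorbance at 560 nm; bidirectional fit against DMSO.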

[9] = read-out: Interleukin-1 alpha (IL1a), IL1A (gene 3552); experiment: BSK_LPS_IL1a: BioMAP Diversity Plus: LPS Assay for Interleukin-1 alpha (IL1a) Biomarker Activity (AID 2283080); details: primary human HUVEC with PBMC; actives raise or lower the signal
In short: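 Human umbilical vein endothelial cells co-cultured with PBMC and stimulated with LPS; IL-1a measured by ELISA 24 h after dosing. Bidirectional fitting against DMSO; cytotoxicity checked by SRB staining in parallel cultures.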

[10] = read-out: Monocyte Chemoattractant Protein-1 (MCP1), CCL2 (gene 6347); experiment: BSK_LPS_MCP1: BioMAP Diversity Plus: LPS Assay for Monocyte Chemoattractant Protein-1 (MCP1) Biomarker Activity (AID 2283081); details: primary human HUVEC with PBMC; actives raise or lower the signal;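 for AC50: secreted MCP-1 protein quantified by ELISA in culture supernatant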
In short: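 Human umbilical vein endothelial cells co-cultured with PBMC, LPS-stimulated; secreted MCP-1 measured by ELISA 24 h after compound addition. Bidirectional curve fitting against DMSO baseline; SRB total-protein staining in parallel cultures for cytotoxicity.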

[11] = BSK_LPS_PGE2: BioMAP Diversity Plus: LPS Assay for Prostaglandin E2 (PGE2) Biomarker Activity (AID 2283082); details: primary human HUVEC with PBMC; actives raise or lower the signal;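 for AC50: secreted prostaglandin E2 measured by ELISA in LPS-stimulated co-culture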
In short: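 HUVEC plus human PBMC co-culture stimulated with LPS; secreted PGE2 quantified by ELISA 24 h after chemical dosing. Activity fitted bidirectionally against DMSO baseline; parallel SRB staining (0.1% SRB after 10% TCA fixation, 560 nm) flags overt cytotoxicity.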

[12] = read-out: Macrophage colony-stimulating factor (MCSF), CSF1 (gene 1435); experiment: BSK_LPS_MCSF: BioMAP Diversity Plus: LPS Assay for Macrophage colony-stimulating factor (MCSF) Biomarker Activity (AID 2283083); details: primary human HUVEC with PBMC; actives raise or lower the signal
In short: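 HUVEC–PBMC co-culture, M-CSF measured by ELISA 24 h after chemical dosing. Fitted in both directions relative to DMSO as negative control; overt cytotoxicity assessed by SRB total-protein staining in parallel cultures.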

[13] = read-out: Tissue Factor, F3 (gene 2152); experiment: BSK_LPS_TissueFactor: BioMAP Diversity Plus: LPS Assay for Tissue Factor Biomarker Activity (AID 2283084); details: primary human HUVEC with PBMC; actives raise or lower the signal
In short: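 Human umbilical vein endothelial cells co-cultured with PBMC were dosed with compound. Cell-surface CD142 was measured by ELISA 24 h later. Activity was fitted bidirectionally against DMSO, with SRB total-protein staining in parallel cultures for cytotoxicity.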

[14] = read-out: Tumor necrosis factor (Homo sapiens) (UniProt P01375); experiment: BSK_LPS_TNFa: BioMAP Diversity Plus: LPS Assay for Tumour Necrosis Factor alpha (TNFa) Biomarker Activity (AID 2283085); details: primary human HUVEC with PBMC; actives raise or lower the signal
In short: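 Human umbilical vein endothelial cells co-cultured with PBMC and stimulated with LPS. TNFa was measured by ELISA 24 h after chemical dosing, fitted bidirectionally relative to DMSO.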

[15] = read-out: Vascular cell adhesion molecule 1 (VCAM1), VCAM1 (gene 7412); experiment: BSK_LPS_VCAM1: BioMAP Diversity Plus: LPS Assay for Vascular cell adhesion molecule 1 (VCAM1) Biomarker Activity (AID 2283086); details: primary human HUVEC with PBMC; actives raise or lower the signal
In short: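 Human umbilical vein endothelial cells co-cultured with PBMC and stimulated with LPS; VCAM-1 measured by ELISA 24 h after dosing. Bidirectional curve fitting against DMSO baseline; cytotoxicity tracked in parallel by SRB total-protein staining.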

CD38, CD38 (gene 952) = experiment: BSK_SAg_CD38: BioMAP Diversity Plus: SAg Assay for CD38 Biomarker Activity (AID 2283087); details: primary human HUVEC with PBMC; actives raise or lower the signal
In short: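 Human HUVEC plus PBMC co-culture stimulated with superantigen; CD38 measured by ELISA 24 h after chemical dosing. Fluorescence read-out, bidirectional fit against DMSO; cytotoxicity tracked in parallel by SRB and Alamar Blue.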

CD40, CD40 (gene 958) [16] = experiment: BSK_SAg_CD40: BioMAP Diversity Plus: SAg Assay for CD40 Biomarker Activity (AID 2283088); details: primary human HUVEC with PBMC; actives raise or lower the signal
In short: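 HUVEC plus PBMC co-culture, superantigen-activated, with CD40 read by ELISA 24 h after dosing. Curves fitted in both directions against DMSO. Overt cytotoxicity checked by parallel SRB total-protein staining.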

CD69, CD69 (gene 969) = experiment: BSK_SAg_CD69: BioMAP Diversity Plus: SAg Assay for CD69 Biomarker Activity (AID 2283089); details: primary human HUVEC with PBMC; actives raise or lower the signal;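 for AC50: cell surface CD69 protein quantified by ELISA with fluorescence detection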
In short: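 ELISA, fluorescence read-out: CD69 on human umbilical vein endothelial cell + PBMC co-culture, 24 h post-dosing. Gain or loss of signal fitted bidirectionally against DMSO baseline.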

[17] = read-out: Monocyte Chemoattractant Protein-1 (MCP1), CCL2 (gene 6347); experiment: BSK_SAg_MCP1: BioMAP Diversity Plus: SAg Assay for Monocyte Chemoattractant Protein-1 (MCP1) Biomarker Activity (AID 2283090); details: primary human HUVEC with PBMC; actives raise or lower the signal
In short: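 MCP-1 levels in the endothelial–PBMC SAg co-culture were quantified by ELISA at 24 h post-dosing; both increases and decreases versus DMSO scored. Cytotoxicity monitored by SRB total protein in parallel cultures.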

CD40, CD40 (gene 958) [18] = experiment: BSK_LPS_CD40: BioMAP Diversity Plus: LPS Assay for CD40 Biomarker Activity (AID 2283076); details: primary human HUVEC with PBMC; actives raise or lower the signal
In short: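 HUVEC plus PBMC co-culture stimulated with LPS; CD40 quantified by ELISA 24 h after compound dosing. Fitting was bidirectional relative to DMSO. SRB staining of parallel cultures flagged overt cytotoxicity.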

Measured: AC50

Chain of Tumor necrosis factor (Homo sapiens) (P01375 whole entry, looked up): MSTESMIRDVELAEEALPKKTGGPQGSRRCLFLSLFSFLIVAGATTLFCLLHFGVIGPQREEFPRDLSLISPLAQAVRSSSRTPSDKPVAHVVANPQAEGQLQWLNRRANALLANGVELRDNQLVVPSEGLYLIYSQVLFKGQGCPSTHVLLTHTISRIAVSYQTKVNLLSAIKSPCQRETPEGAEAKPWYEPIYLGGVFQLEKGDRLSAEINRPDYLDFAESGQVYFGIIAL
Chain of E-selectin (Homo sapiens) (P16581 whole entry, looked up): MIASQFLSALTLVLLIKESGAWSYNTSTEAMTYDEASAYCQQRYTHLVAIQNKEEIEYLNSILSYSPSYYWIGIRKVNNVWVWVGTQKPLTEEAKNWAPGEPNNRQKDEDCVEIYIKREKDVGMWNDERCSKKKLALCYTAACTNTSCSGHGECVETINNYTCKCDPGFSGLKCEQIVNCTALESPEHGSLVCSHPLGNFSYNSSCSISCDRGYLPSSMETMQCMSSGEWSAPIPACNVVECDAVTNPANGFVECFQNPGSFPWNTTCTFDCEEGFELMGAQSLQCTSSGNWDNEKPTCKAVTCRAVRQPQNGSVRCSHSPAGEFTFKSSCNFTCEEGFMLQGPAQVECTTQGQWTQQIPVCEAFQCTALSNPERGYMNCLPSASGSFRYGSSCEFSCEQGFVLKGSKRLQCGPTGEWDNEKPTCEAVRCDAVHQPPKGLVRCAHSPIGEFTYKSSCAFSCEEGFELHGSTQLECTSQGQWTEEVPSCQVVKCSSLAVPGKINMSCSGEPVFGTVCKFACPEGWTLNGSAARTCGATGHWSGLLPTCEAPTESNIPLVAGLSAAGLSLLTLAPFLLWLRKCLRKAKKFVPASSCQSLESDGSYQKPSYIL

CC/C(=C(\c1ccccc1)c1ccc(OCCN(C)C)cc1)c1ccccc1
inactive: [11]
active: [1] 7.86 µM and 9.54 µM | [2] 8.7 µM and 6.05 µM | [3] 5.98 µM and 7.88 µM | [4] 7.84 µM and 8.19 µM | [5] 9.92 µM and 9.67 µM | [6] 28.3 µM and 14.3 µM | [7] 26.5 µM and 10.8 µM | [8] 9.77 µM and 10.4 µM | [9] 6.74 µM and 9.95 µM | [10] 28.3 µM and 12.4 µM | [11] 33600 nM | [12] 15.3 µM and 8.1 µM | [13] 29.1 µM and 20 µM | [14] 28.6 µM and 17.4 µM | [15] 24.3 µM and 13.6 µM | CD38, CD38 (gene 952) 8.87 µM and 7.95 µM | CD40, CD40 (gene 958) [16] 9.12 µM and 6.03 µM | CD69, CD69 (gene 969) 8.89 µM and 8.09 µM | [17] 10.4 µM and 10.1 µM

CCOC(=O)C=Cc1ccccc1
inactive: all assays above

c1ccc2c(c1)-c1ccc3ccc4cccc5cc-2c1c3c45
active: [1] 825 nM | [3] 238 nM | CD40, CD40 (gene 958) [18] 2760 nM | [10] 2.71 µM | [12] 1.38 µM | [13] 8.2 nM | CD38, CD38 (gene 952) 6.08 µM | CD40, CD40 (gene 958) [16] 1.98 µM | CD69, CD69 (gene 969) 1.98 µM
inactive: all other assays above

O=S1(=O)CC(Cl)(Cl)C(Cl)(Cl)C1
active: [1] 1360 nM | [2] 1.11 µM | [3] 1380 nM | [4] 1.74 µM | [5] 2 µM | [6] 1.1 µM | [7] 1.47 µM | [8] 5.01 µM | [9] 518 nM | [10] 1.76 µM | [12] 0.71 µM | [13] 538 nM | [14] 938 nM | [15] 797 nM | CD38, CD38 (gene 952) 0.35 µM | CD40, CD40 (gene 958) [16] 0.48 µM | CD69, CD69 (gene 969) 0.486 µM | [17] 807 nM
inactive: [11]

COC(=O)c1ccc(C(=O)OC)cc1
not listed: CD40, CD40 (gene 958) [18]
inactive: all other assays above
